An excerpt weighted towards active compounds, which were near 5.5% of everything screened.
Giardia killer: Small Molecules that selectively kill Giardia lamblia: qHTS; activity change, % at 7.66 µM, hits read low; hit rate 0.15% among 340,000; Giardia lamblia trophozoite viability; AID 540267, 2011; in the data active = activity change below about -80%; inconclusive = between about -30% and that limit;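 note: parasites exposed to compound for two days anaerobically before the ATP read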
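Giardia trophozoites, 100 cells per well, were exposed to compounds for 48 hrs at 37 deg C under anaerobic conditions; viability was then read as ATP content by bioluminescence after 15-30 min at room temperature.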
Coupling enz: qHTS Assay for Inhibitors of Fructose-1,6-bisphosphate Aldolase from Giardia Lamblia: Coupling assay counterscreen. coupling enzyme system counterscreen, AmpLite Red fluorescence. hit rate 0.67% among 290,000. activity change, negative = inhibition, % at 58.2 µM, hits read low; in the data active = activity change below about -30%
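Coupling enzymes only (glyceraldehyde-3-phosphate) + compound, at 57.5 uM final, 10 min RT; add substrate/coupling/AmpLite Red mix, 20 min RT; fluorescence ex 525/em 598 nm. Actives flag coupling-system interference.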
Sfp inh: qHTS Assay for Inhibitors of Bacillus subtilis Sfp phosphopantetheinyl transferase (PPTase); 4'-phosphopantetheinyl transferase ffp (Bacillus subtilis), Q9F4F7; Biochemical Sfp PPTase activity, qHTS; Potency, µM, for inactives: largest response in the series, negative = inhibition, hits mostly inhibitors; hit rate 3.5% among 310,000; AID 1490, 2009;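 note: the enzyme is Sfp with the accession as filed and its product quenches rhodamine fluorescence; potency is the fitted concentration of half-maximal effect; 0% = enzyme reaction without inhibitor and -100% = no enzyme wells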
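Buffer: 50 mM Hepes-Na pH 7.6, 10 mM MgCl2, 0.01% Nonidet P-40, 0.01% BSA. Enzyme 15 nM, pre-exposed to compound 15 min; substrates then added and fluorescence change tracked over 30 min.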
ELG1 DNA repair: qHTS screen for small molecules that inhibit ELG1-dependent DNA repair in human embryonic kidney (HEK293T) cells expressing luciferase-tagged ELG1 | hit rate 2.3% among 330,000 | AID 504467, 2011 | HEK293T ELG1-luciferase reporter, luminescence, 16 h; DNA damage induced by 5-fluorouridine | Potency, µM (top dose mostly 46.1 µM), inactives show at the top dose activity change, negative = inhibition, hits mostly inhibitors; note: potency is the fitted concentration of half-maximal effect; nearly all actives have a fitted effect of over 55% in size
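HEK293T cells expressing luciferase-tagged ELG1 (2,000/well) received 5-Fluorouridine plus compound or DMSO for 16 hr at 37 °C. Luciferase was read by ONE-Glo luminescence after 30 min at room temperature.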
Active calls of the source: *; ? = inconclusive; · = not tested or not shown. Unless noted, calls come from the whole dose curve; as a rule, active = well fitted curve in the direction sought with a large enough effect; inconclusive = small, poorly fitted or top-dose-only effect, or another doubt; inactive = no such curve, though single readings can be large; an effect the other way counts as inactive or inconclusive. Unless noted, % is set by controls: 0 for no effect and ±100 for the full control effect.

SMILES	Giardia killer	Coupling enz	Sfp inh	ELG1 DNA repair
COc1cccc(-c2c(C(=O)O)cc(O)c3ccc(OC)cc23)c1	-0.5	·	·	·
CCOC(=O)C1Nc2ccc(Br)cc2C2C=CCC12 (stereo not given)	-6.3	-1.0	28.2µM*	-7.1%
O=C(Nc1ccc([N+](=O)[O-])cc1)c1ccc(Cn2cc([N+](=O)[O-])cn2)cc1	-28.5	0.2	-16.0%	?
Cc1c(C(=O)N/N=C/c2ccc(-c3ccccc3[N+](=O)[O-])o2)sc(N)c1C#N	-2.2	-33.4*	?	?
COC(=O)c1sc2ccccc2c1C(=O)OC	9.5	2.8	6.2%	4.1%
O=C(Nc1ccccc1)N1CCN(c2nc(-c3ccccc3)ns2)CC1	1.5	-0.2	5.5%	23.1µM*
CSc1nc(-c2ccco2)cc(-c2ccccc2)c1C#N	15.9	2.6	-15.7%	-13.9%
O=S(=O)(/N=C(/Nc1cccnc1Cl)c1ccccc1)c1ccccc1	1.3	·	·	0.1%
O=C(NCCc1ccccc1)c1nc2nc(-c3cccs3)cc(C(F)(F)F)n2n1	20.7	4.7	?	?
COc1ccccc1N1C(=O)CC(Nc2ccc(N3CCOCC3)cc2)C1=O (stereo not given)	27.2	-23.2	79.4µM*	0.8%
Cc1ccc2c(c1)/C(=C/c1ccc(F)cc1)C(=O)N2	-23.5	-3.3	-9.9%	-10.3%
CCN(CCCNC(=O)CNC(=O)c1nn(-c2ccc(OC)cc2)c(=O)c2ccccc12)c1cccc(C)c1	7.9	-2.6	12.9%	-23.6%
CCCCCCCC/C=C\CCCCCCCC(=O)OCC(CO)OC(=O)CCCCCCC/C=C\CCCCCCCC (stereo not given)	·	1.8	10.3%	·
COc1ccc(N(C(C)=O)c2nc3ccccc3[nH]2)cc1	15.1	2.1	5.4%	7.2%
O=C(O)Cc1sc(-c2ccc(Cl)cc2)nc1-c1ccccc1	6.0	4.1	15.1%	5.5%
CCN1CCN(c2ccc(S(=O)(=O)N3CCCCC3)cc2NC(=O)c2ccc(C)o2)CC1	-13.6	·	·	-1.1%
COc1ccc(-n2nc(C(=O)NCC(=O)NC3CCCCCC3)c3ccccc3c2=O)cc1OC	6.0	1.3	17.1%	18.3µM*
CCc1ccc(-c2csc3[n+]2CCN3C(C)=O)cc1	9.3	-1.2	39.8µM*	?
Cc1ccc(S(=O)(=O)Nn2c(C)ccc2C)cc1	5.4	-7.1	56.2µM*	10.5%
Cc1ccc(N/C(C(Cl)=C(Cl)Cl)=C(/Cl)[N+](=O)[O-])c(C)c1	-94.4*	-1.1	?	-23.4%
O=C(O)Cc1sc(NCc2ccco2)nc1-c1ccccc1	8.4	-0.7	25.1µM*	18.7%
Clc1ccc2c(N/N=C/c3cccnc3)ccnc2c1	4.1	1.3	50.1µM*	?
Nc1c(C(=O)NCc2ccco2)c2nc3ccccc3nc2n1CCc1ccccc1F	-5.6	-14.9	56.2µM*	-28.8%
CC(OC(=O)C1CCN(S(=O)(=O)c2ccc3c(c2)OCCO3)CC1)C(=O)NC1(C#N)CCCCC1 (stereo not given)	-20.0	·	·	·
CCCCCn1c(SCc2ccncc2)nc2cc(C(=O)NCc3ccco3)ccc2c1=O	7.1	1.5	-17.7%	6.51µM*
SMILES	Giardia killer	Coupling enz	Sfp inh	ELG1 DNA repair
Nc1nc2c([nH]c(=S)n2C2OC(CO)C(O)C2O)c(=O)[nH]1 (stereo not given)	·	-1.7	44.7µM*	·
C[C@@H](C(=O)NCCc1ccccc1)N1C(=O)N2CCc3c([nH]c4ccccc34)[C@@]2(C)C1=O	20.1	-3.8	0.4%	4.2%
COc1ccc(N2CCN(C(=O)c3ccc4c(c3)NC(=O)C(CSCc3ccc(C)cc3)N4)CC2)cc1 (stereo not given)	·	-2.0	39.8µM*	14.5%
O=C(NC(=S)NNC(=O)c1cccs1)c1ccccc1	-20.1	·	-21.5%	13.0%
CCc1sc(C(=O)Nc2ccc(OC)c(S(=O)(=O)N3CCOCC3)c2)cc1C	-6.1	·	·	8.2µM*
Oc1cc(NCCc2cccnc2)cc2cccnc12	-1.5	·	·	23.1µM*
COC(=O)c1sc2ccccc2c1-n1cccc1C(=O)C(=O)Nc1ccc(F)cc1	5.7	-10.2	-23.3%	14.6µM*
Cc1ccc(S(=O)(=O)Nc2nc3ccccc3nc2Nc2cccc(S(=O)(=O)N3CCCC3)c2)cc1	-10.3	3.9	4.1%	20.6µM*
COc1ccc(C(=O)N2CCN(c3cccc(Cl)c3)CC2)cc1	-17.9	-0.7	10.3%	8.3%
COCCn1c(N)c(C(=S)NC(=O)c2cccs2)c(=O)[nH]c1=O	-3.9	0.1	25.1µM*	23.9%
Nc1sccc1C(=O)c1ccc(Cl)cc1	4.7	0.4	?	?
O=C(O)c1cccc(NC(=O)c2ccccc2NC(=O)c2ccco2)c1	6.2	4.6	7.7%	-11.2%
CCOC(=O)c1c(OCC)[nH]c2c1cc(O)c1ccccc12	6.4	-49.4*	?	20.6µM*
COC(=O)[C@]1(C)N[C@H](CN(C)S(=O)(=O)c2ccc(F)cc2)[C@@H]2C(=O)N(C)C(=O)[C@@H]21	-16.7	·	·	25.5%
Cc1nc2[nH]c(=O)[nH]c(=O)c2[nH]1	·	0.9	-17.3%	·
O=c1cc(O)n(-c2ccc(Cl)cc2)c(=S)[nH]1	-20.9	3.8	50.1µM*	-2.6%
CCOc1ccccc1NC(=O)CCn1ccnc1	22.0	0.2	-10.2%	1.1%
CC(=O)c1ccc(C(=O)N2CCCC(CO)(Cc3ccccc3C)C2)s1 (stereo not given)	5.4	1.5	4.3%	-1.3%
CC(C)C[C@H](NC(=O)N1CC(=O)Nc2ccccc21)C(=O)N[C@@H](Cc1ccccc1)C(=O)O	-2.8	4.9	7.8%	-3.1%
Cc1ccc(C(=O)COC(=O)COc2ccccc2[N+](=O)[O-])s1	-10.0	·	·	7.4%
O=C(CSc1nnc(-c2ccco2)n1Cc1ccco1)NCc1cccs1	-6.7	-0.8	10.9%	-5.7%
Cc1ccc2oc(C(=O)N3CCN(Cc4nccn4C)CC3)c(C)c2c1	18.5	·	14.2%	13.8%
Cc1ccc(Nc2nc3c(s2)CCC3)c(C)c1	7.1	-2.0	?	?
Oc1ccc(C(=S)N2CCCC2)cc1	-22.5	4.5	20µM*	-2.8%
O=C(O)/C=C/C(=O)Nc1ccc(N2CCOCC2)nc1N1CCOCC1	7.9	-24.6	10µM*	14.4%
O=C(c1ccccc1F)N1CCN(S(=O)(=O)c2ccc3c(c2)OCCO3)CC1	6.1	4.8	-0.5%	?
CCOC(=O)c1ccccc1NC(=S)N1CCN(C(=O)c2ccco2)CC1	-11.0	0.6	6.2%	?
